# “And” between values parts separate entries of the source, which are not always exact repeats. Identical values can stand only once. This is part of a sample that, as a whole, favours compounds with a hit. Of some 83,000 tested, about 20% had one in any assay.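 Testing used 96-well plates and a 48-hour single-concentration exposure. Example: -40 means 40% of the starting cells died.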 The source made the active and inactive calls. Where a SMILES comes first, the peptide text is derived from it.
# System: RPMI-8226 leukemia
# Test: NCI-60 one-dose screen, 48 h (100 = growth as untreated, 0 = no growth, -100 = all killed)
# Conditions: 10 µM unless noted
# Protocol: Growth inhibition of the RPMI-8226 human tumor cell line is measured as a screen for anti-cancer activity. Cells are grown in 96 well plates and exposed to the test compound for 48 hours. Compounds are tested at a single concentration, which is 10^-5 M for most compounds. The reported endpoint is percent growth (GI% or GIPRCNT), where numbers from 0 - 100% represent growth inhibition, and numbers from -100% - 0 represent cell death. For example, a value of 40 represents 60% growth inhibition. A value of 0 means no net growth occurred over the course of the experiment. A value of -40 indicates 40% of cells at the beginning of the experiment died by the end of the experiment. A value of -100 means all cells are dead at the end of the experiment.
# NCI-60 Human Tumor Cell Lines Screen was performed using the standard one-dose NCI protocol, which is described in more detail at https://dtp.cancer.gov/discovery_development/nci-60/default.htm.
# Compounds with GIPRCNT values below 10 were considered active. Activity score was based on GIPRCNT using the following formula: […]
# Score is 0 for GIPRCNT values of 100 or above, 50 for GIPRCNT values of 0, and 100 for GIPRCNT values of -100.
row,Structure (SMILES),growth
1,CCc1cc(C)cc(O)c1,106% (inactive)
2,C#CCOC(=O)Nc1ccccc1,105% (inactive)
3,O=c1n(CC2CO2)c(=O)n(CC2CO2)c(=O)n1CC1CO1 (stereo not given),84.6% (inactive)
4,Oc1ccc(Cc2ccccc2Cl)c(O)c1,87.5% (inactive)
5,COc1ccc(Nc2ccc3ccccc3c2)cc1,66.5% (inactive)
6,O=C(O)CCCl,101% (inactive)
7,O=C1c2c(O)ccc(O)c2C(=O)c2c(NCCNCCO)ccc(NCCNCCO)c21,-21.8% (active) and -30.9% (active)
8,Fc1ccc([I+]c2ccc(F)cc2)cc1,41.7% (inactive)
9,O=c1[nH]cnc2c1ncn2C1OC(CO)C(O)C1O (stereo not given),101% (inactive) and 93.6% (inactive) and 96.5% (inactive)
10,Cc1ccc(S(=O)(=O)c2ccccc2)cc1,49% (inactive)
11,OCCN1CCCCCCC1,108% (inactive)
12,O=C1OC(c2ccccc2)=N/C1=C\c1ccccc1,102% (inactive)
13,O=C1OC(C(O)C(O)CO)C(O)=C1O (stereo not given),98.1% (inactive) and 105% (inactive)
14,CC1=C/C(O)CC(=O)Cc2nc(co2)C(=O)N2CCC=C2C(=O)OC(C(C)C)C(C)/C=C\C(=O)NC/C=C\1 (stereo not given),60.7% (inactive)
15,ClCCOCCOc1ccc(C2CCCCC2)cc1,110% (inactive)
16,O=C1C=C(Nc2ccccc2)c2ccccc2C1=O,52.7% (inactive) and 87.3% (inactive)
17,CC(=O)OCC1OC(OC(C)=O)C(OC(C)=O)C(OC(C)=O)C1OC(C)=O (stereo not given),100% (inactive) and 103% (inactive)
18,CCCCCCCCCCCCCCCCC(C(=O)O)C(O)(CC(=O)O)C(=O)O (stereo not given),104% (inactive) and -25.5% (active)
19,CN(C)c1ccc(/C=C\C(=O)c2ccccc2)cc1,72.7% (inactive) and 76.8% (inactive) and 69.6% (inactive)
20,CC1CCC(C(C)C)C(NNC(N)=O)C1 (stereo not given),98.5% (inactive)

row,Structure (SMILES),growth
1,COc1ccc(N/C=C/C2=[N+](C)c3ccccc3C2(C)C)c(OC)c1,81.6% (inactive)
2,CCOC(=O)c1c(C)cc(=O)oc1C,97.9% (inactive)
3,Cl,115% (inactive)
4,COc1ccc2cc1Oc1ccc(cc1)C[C@H]1c3cc(c(OC)cc3CCN1C)Oc1c(OC)c(OC)cc3c1[C@H](C2)N(C)CC3,-31.2% (active)
5,CC(C)C(C)(C)c1ccc(O)cc1,105% (inactive)
6,CN1CNC(=O)NC1,113% (inactive) and 104% (inactive)
7,NN1CCOC(c2ccccc2)C1 (stereo not given),97.8% (inactive)
8,Nc1ccc2c(O)cc(S(=O)(=O)O)cc2c1,85% (inactive)
9,Nc1nc(N)c2[nH]cnc2n1,64.3% (inactive)
10,c1ccc(CNCCNCc2ccccc2)cc1,101% (inactive)
11,CCCCCCCCCCCCCCCc1ccc(N)c(OC2OC(CO)C(O)C(O)C2O)c1 (stereo not given),28.7% (inactive)
12,CC1CCC2(OC1)OC1CC3C4CC=C5CC(O)CCC5(C)C4CCC3(C)C1C2C (stereo not given),71.4% (inactive)
13,O=CN1CCCCC1,177% (inactive)
14,NC(Cc1ccccc1)C(=O)NC(Cc1ccccc1)C(=O)O (stereo not drawn) (H-Phe-Phe-OH; configuration not given here),112% (inactive) and 101% (inactive)
15,CC(C)(O)C(=O)O,103% (inactive)
16,Cc1cc(-c2cc(C)c(O)c(C)c2)cc(C)c1O,79.4% (inactive)
17,CC[C@H](CC[C@@H](C)[C@H]1CC[C@H]2[C@@H]3CC=C4C[C@@H](O)CC[C@]4(C)[C@H]3CC[C@]12C)C(C)C,114% (inactive)
18,CCCCCCCCCCNC(=O)CI,-37.1% (active)
19,Cc1cc2ccccc2cn1,100% (inactive) and 114% (inactive)
20,Nc1cc(N)c(N)cc1N,89.7% (inactive)
